Experimental data from PubChem BioAssay AID624167 (Sanford-Burnham Center for Chemical Genomics, 2012).

Test: Peg3 promoter luciferase inhibitors, potency, dose response, cell-based, HeLa, CREF/GAPDH counter-screen panel (AID 624167)
Details: CREF/GAPDH counter-screens; run 1, dose range 1, at 100 µM (top of the series)

SMILES | inhibition [%]
CCCCC(=O)NC(c1ccc(OC)cc1)c1ccc2cccnc2c1O (configuration not stated) | 21.2
Cc1cc(Br)ccc1NC(=O)CNC(=O)Cn1ncc(Cl)c(Cl)c1=O | 98.5
CCCC(=O)NC(c1ccc(N(C)C)cc1)c1ccc2cccnc2c1O (configuration not stated) | 25.9
COc1ccc(NC(=O)c2cc(-c3ccccn3)nc3ccccc23)cc1S(=O)(=O)N(C)C | 48.4
CCSc1nc2ccccc2n1C(=O)/C=C\c1ccc(OC)c(OC)c1 | 77.4
Cc1ccc(/C=C2\SC(=S)N(CCCC(=O)NNC(=O)c3ccccc3O)C2=O)cc1 | 76.4
O=[N+]([O-])c1ccc(S(=O)(=O)c2ccccc2)nc1 | 100
CC1CC(C)C(=O)C(C(CC2CC(=O)NC(=O)C2)OC(=O)CC(=O)c2ccccc2)C1 (configuration not stated) | 88.4
C=C1CC2(OC1=O)c1ccccc1CCc1ccccc12 | 100
CN(C(=O)COC(=O)/C=C/c1cccc([N+](=O)[O-])c1)C1CCS(=O)(=O)C1 (configuration not stated) | 26
N=c1n(CC(=O)c2ccc([N+](=O)[O-])cc2)c2ccccc2n1Cc1ccc(Cl)cc1 | 86
Cc1ccc(-n2c(N)c(C(=O)Nc3c(C)n(C)n(-c4ccccc4)c3=O)c3nc4ccccc4nc32)cc1 | 77.5
O=C(N/N=C\c1c(O)ccc2ccccc12)c1cncc(Br)c1 | 65.3
Cc1ccccc1CNC(=O)C1CCCN(c2nnc(C)c3c(C)n(-c4ccccc4)nc23)C1 (configuration not stated) | 97.3
CCCCC(=O)NC(c1ccccc1)c1ccc2cccnc2c1O (configuration not stated) | 47.5
CC(=O)c1sc2c(c1OC(=O)c1ccc(Cl)cc1Cl)c(=O)n(-c1ccccc1)c(=S)n2-c1ccccc1 | 85.9
C/C(=N\NC(=O)c1c(C)nc2ccccn12)c1ccc(O)cc1O | 3.34
